Assay results reported in PubChem BioAssay AID1159580 (chemical genetic matrix, 2015).
The whole screen tested about 5,500 compounds, of which about 2,000 (36%) were called active. About 18% were inconclusive and are not listed. Rule as the data show it: active = normalized growth mostly below about 0.91 (no sharp cut-off); inconclusive = no clear call, values can overlap the other calls; inactive = mostly above about 0.92. This is one part of the list.

Test: chemical genetic growth profiling, strain panel (AID 1159580);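 also: tested at 20 µM; growth read once vehicle control cultures reached saturation at 30 °C; 1 = growth at the plate median or of vehicle wells; lower values mean less growth of the strain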
Settings: S. cerevisiae deletion strains, growth OD

Measured: normalized growth

O=c1cc(-c2ccc(O)cc2)oc2cc(O)cc(O)c12
inactive: locus YAL021C, strain ccr4, active compounds read low 0.995 | locus YAL026C, strain drs2, active compounds read low 0.978 | locus YAL030W, strain snc1, active compounds read low 0.99 | locus YAL040C, strain CLN3, active compounds read low 0.976 | locus YBL061C, strain skt5, active compounds read low 1 | locus YBR009C, strain hhf1, active compounds read low 1.01 | locus YBR023C, strain chs3, active compounds read low 0.993 | locus YBR171W, strain sec66, active compounds read low 0.997 | locus YBR231C, strain swc5, active compounds read low 1 | locus YBR279W, strain paf1, active compounds read low 0.994 | locus YCL011C, strain gbp2, active compounds read low 0.999 | locus YCL016C, strain dcc1, active compounds read low 0.998 | locus YCL061C, strain MRC1, active compounds read low 1.01 | locus YCL069W, strain vba3, active compounds read low 0.989 | locus YCR088W, strain abp1, active compounds read low 0.987 | locus YDL005C, strain med2, active compounds read low 0.995 | locus YDL040C, strain nat1, active compounds read low 0.99 | locus YDR001C, strain nth1, active compounds read low 0.981 | locus YDR069C, strain doa4, active compounds read low 0.966 | locus YDR137W, strain rgp1, active compounds read low 1.04 | locus YDR159W, strain sac3, active compounds read low 0.975 | locus YDR195W, strain ref2 0.955 | locus YDR297W, strain sur2, active compounds read low 0.993 | locus YDR334W, strain swr1, active compounds read low 0.98 | locus YDR335W, strain msn5, active compounds read low 0.996 | locus YDR363W, strain ESC2, active compounds read low 0.998 | locus YDR392W, strain spt3, active compounds read low 0.922 | locus YEL003W, strain gim4, active compounds read low 0.997 | locus YEL037C, strain rad23, active compounds read low 0.981 | locus YEL061C, strain CIN8 (second series), active compounds read low 0.985 | locus YER002W, strain NOP16, active compounds read low 0.987 | locus YER015W, strain faa2, active compounds read low 0.986 | locus YER016W, strain bim1, active compounds read low 0.98 | locus YER111C, strain swi4, active compounds read low 0.989 | locus YER155C, strain BEM2 (second series), active compounds read low 0.975 | locus YFR010W, strain ubp6, active compounds read low 0.966 | locus YGL167C, strain pmr1, active compounds read low 0.974 | locus YGL173C, strain kem1, active compounds read low 1 | locus YGL227W, strain vid30, active compounds read low 0.989 | locus YGL240W, strain doc1, active compounds read low 1 | locus YGL253W, strain hxk2, active compounds read low 0.973 | locus YGR229C, strain SMI1, active compounds read low 1.01 | locus YHR013C, strain ard1, active compounds read low 1.01 | locus YHR027C, strain rpn1, active compounds read low 0.997 | locus YHR030C, strain SLT2, active compounds read low 1.02 | locus YHR079C, strain IRE1, active compounds read low 0.996 | locus YHR142W, strain chs7, active compounds read low 0.98 | locus YJL092W, strain hpr5, active compounds read low 0.988 | locus YJL095W, strain BCK1 (second series), active compounds read low 0.996 | locus YJL095W, strain BCK1, active compounds read low 1.02 | locus YJL115W, strain asf1, active compounds read low 0.978 | locus YJL129C, strain trk1, active compounds read low 0.995 | locus YJL154C, strain vps35, active compounds read low 0.977 | locus YJL164C, strain tpk1, active compounds read low 1.03 | locus YJL166W, strain qcr8, active compounds read low 1.01 | locus YJL187C, strain SWE1, active compounds read low 0.998 | locus YJR066W, strain TOR1, active compounds read low 0.954 | locus YKL160W, strain elf1, active compounds read low 1.01 | locus YKR026C, strain gcn3, active compounds read low 0.972 | locus YKR091W, strain srl3, active compounds read low 0.985 | locus YLL001W, strain dnm1, active compounds read low 1.03 | locus YLL026W, active compounds read low 0.993 | locus YLL041C, strain sdh2, active compounds read low 0.997 | locus YLR027C, strain aat2, active compounds read low 0.998 | locus YLR113W, strain HOG1, active compounds read low 0.95 | locus YLR221C, strain rsa3, active compounds read low 0.992 | locus YLR258W, strain gsy2, active compounds read low 1 | locus YLR262C, strain YPT6 (second series), active compounds read low 1.05 | locus YLR320W, strain mms22, active compounds read low 1.01 | locus YLR342W, strain FKS1, active compounds read low 0.993 | locus YLR357W, strain rsc2, active compounds read low 0.918 | locus YLR370C, strain arc18, active compounds read low 0.981 | locus YLR384C, strain iki3, active compounds read low 0.98 | locus YML120C, strain ndi1, active compounds read low 0.984 | locus YMR058W, strain fet3, active compounds read low 0.97 | locus YMR125W, strain sto1, active compounds read low 0.973 | locus YMR129W, active compounds read low 0.989 | locus YMR205C, strain PFK2, active compounds read low 1.03 | locus YMR231W, strain pep5, active compounds read low 0.996 | locus YNL071W, strain lat1, active compounds read low 0.993 | locus YNL175C, strain NOP13, active compounds read low 1.01 | locus YNL183C, strain NPR1, active compounds read low 0.943 | locus YNL197C, strain WHI3, active compounds read low 0.981 | locus YNL209W, strain ssb2, active compounds read low 0.998 | locus YNL224C, strain SQS1, active compounds read low 0.982 | locus YNL248C, strain rpa49, active compounds read low 0.989 | locus YNL322C, strain KRE1 (second series), active compounds read low 0.977 | locus YNR049C, strain mso1, active compounds read low 0.989 | locus YOR001W, strain rrp6, active compounds read low 1 | locus YOR070C, strain gyp1, active compounds read low 1 | locus YOR080W, strain dia2, active compounds read low 0.986 | locus YOR083W, strain WHI5 (second series), active compounds read low 0.954 | locus YOR083W, strain WHI5, active compounds read low 1.02 | locus YOR106W, strain vam3, active compounds read low 0.999 | locus YOR231W, strain MKK1, active compounds read low 1.02 | locus YOR265W, strain rbl2, active compounds read low 0.998 | locus YOR270C, strain vph1, active compounds read low 0.988 | locus YOR290C, strain snf2, active compounds read low 0.96 | locus YPL051W, strain arl3, active compounds read low 0.999 | locus YPL078C, strain atp4, active compounds read low 1 | locus YPL106C, strain sse1, active compounds read low 0.955 | locus YPL240C, strain hsp82, active compounds read low 0.995 | locus YPL256C, strain CLN2, active compounds read low 1.01
